Hits are enriched below; roughly 3.8% of the tested compounds scored in any of these assays.
A549 viability: counter-screen for Nrf2 inhibitors: cytotoxicity in A549 cells. A549 ARE-Fluc cells, CellTiter-Fluor viability, 18-24 h. Potency, µM (doses to about 46 µM), actives largely listed as inhibitors. hit rate 0.16% among 390,000. AID 504648
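A549 ARE_Fluc cells in 5% FBS OPTI-MEM were exposed to compounds in concentration-response for 18-24 h at 37 deg C. Viability was read by CellTiter-Fluor fluorescence (Ex 405/Em 525) after 30 min, before the luciferase read.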
Nrf2 inh: blocks Nrf2 signaling. AID 504444. hit rate 2.1% among 360,000. Potency, µM (highest dose often 46 µM), hits mostly inhibitors. A549 ARE-Fluc reporter, luciferase luminescence, 18-24 h; further: nearly all actives have a fitted effect of over 60% in size
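Two sequential reads on A549 ARE_Fluc cells exposed to compound for 18-24 h: a CellTiter-Fluor fluorescence read for viability, then a luciferase luminescence read for Nrf2/ARE activity.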
TGFb inhibitor: TGF-b pathway inhibition; hit rate 1.2% among 410,000; HepG2 CAGA-GFP TGF-b/SMAD3 reporter, GFP fluorescence, 18 h; TGF-beta stimulated, 500 pg/mL final; Potency, µM (titrated, usually from 46.1 µM), most hits filed as inhibitors; further: nearly all actives have a fitted effect of over 65% in size
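Per well, imaged GFP fluorescence of HEPG2 CAGA-GFP cells gives the signal; cells get compound, then TGF-beta (500 pg/mL final), 18 h at 37 degrees C; %Activity versus -TGF-beta and +DMSO controls.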
ATXN2 expr inh: inhibitors of ATXN2 expression; HEK-293 ATXN2-luciferase reporter, luminescence, 24 h; Potency, µM (top dose mostly 57 µM), usual class: inhibitors; hit rate 0.72% among 360,000; further: nearly all actives have a fitted effect of over 55% in size
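qHTS (up to 57 uM final) was run with 24 h compound exposure of reporter cells at 37 °C. Each well was multiplexed: SteadyGlo luminescence measured ATXN2-luciferase expression after a fluorogenic Gly-Phe-AFC viability readout (25 uM final).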
S2 tox: reduces viability in counter-screen for ATXN expression inhibitors; S2 cells (HEK-293 line with an ATXN2-luciferase reporter) viability, CellTiter-Fluor protease fluorescence, 24 h; Potency, µM (top dose mostly 56.7 µM), hits mostly cytotoxic; hit rate 0.49% among 400,000; AID 651635; further: nearly all actives have a fitted effect of over 40% in size
HepG2 viability: HepG2 cytotoxicity, counter-screen for TGF-b inhibitors. HepG2 CAGA-GFP viability, ATP luminescence, 18 h. Potency, µM (series often up to 46.1 µM), usual class: cytotoxic. hit rate 0.76% among 410,000. AID 588856
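HepG2 CAGA-GFP cells (1000/well, DMEM with 1% FBS) received compound, then TGF-beta at 500 pg/mL final, and were incubated 18 hours at 37 degrees C. Viability was read by CellTiter-Glo luminescence. Media-only wells were set as complete cell-killing and DMSO as no toxicity.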
Large screens that a line does not name were inactive; ! = repeats disagree. The call rests on the fitted dose curve; in most records, active means well fitted curve in the direction sought with a large enough effect; inconclusive means small, poorly fitted or top-dose-only effect, or another doubt; inactive means no such curve, though single readings can be large; an effect the other way counts as inactive or inconclusive.

O=c1[nH]nc(Cc2ccc(-c3cccc(Cl)c3)o2)c2ccccc12	Nrf2 inh 20.6µM
CC(C(=O)NCc1ccc(F)cc1)n1ccc2cc(S(=O)(=O)N3CCCC3)ccc21 (stereo unspecified)	Nrf2 inh 21µM
CCC(CC)C(=O)Nc1nnc(S(=O)(=O)N(C)c2cc(C)cc(C)c2)s1	Nrf2 inh 21µM (no result: ATXN2 expr inh, S2 tox)
O=S(=O)(NCCc1cn2ccccc2n1)c1ccc(-c2ccccc2)cc1	Nrf2 inh 21µM
CCOCCCNC(=O)Cn1nc(Cc2ccncc2)c2ccccc2c1=O	none
CC12CCC=CC1C(c1ccc(Br)cc1F)N(Cc1ccccc1)C2=O (stereo unspecified)	TGFb inhibitor inconclusive (no result: ATXN2 expr inh, S2 tox)
CCOC(=O)N1CCN(/[N+]([O-])=N/Oc2ccc([N+](=O)[O-])cc2[N+](=O)[O-])CC1	A549 viability inconclusive, Nrf2 inh inconclusive, TGFb inhibitor inconclusive (no result: ATXN2 expr inh, S2 tox)
C[C@H](CO)N1C[C@H](C)[C@@H](CN(C)Cc2ccc(Cl)c(Cl)c2)Oc2c(NC(=O)C3CC3)cccc2C1=O	A549 viability inconclusive, Nrf2 inh inconclusive, TGFb inhibitor inconclusive, ATXN2 expr inh inconclusive (no result: S2 tox)
Cc1ccc(C)c(NS(=O)(=O)c2ccc(-c3cnc(C4CC4)o3)cc2)c1	TGFb inhibitor inconclusive, S2 tox inconclusive (no result: ATXN2 expr inh)
O=C(Oc1cccnc1)c1ccc([N+](=O)[O-])cc1	none (no result: ATXN2 expr inh)
CCOC(=O)[C@@H]1[C@H]2COc3cc(OC)ccc3[C@@H]2N2C(=O)N(c3ccccc3)C(=O)[C@]12C	none
CCCCCNC(=O)c1ccc2c(=O)n(CCc3ccccc3)c(=O)[nH]c2c1	none
CC1CCC(C(C)C)C(OC(=O)C[n+]2cc(-c3ccc(Cl)cc3)n3c2CCC3)C1 (stereo unspecified)	TGFb inhibitor 11µM, ATXN2 expr inh inconclusive
CCC(C)NC(=O)c1sc2nc(C)c(C(=O)Nc3ccc(C)cc3C)c(-c3ccc(Br)cc3)c2c1N (stereo unspecified)	A549 viability inconclusive
Cc1cc(C(=O)CSc2ccc3c(c2)OCCO3)c(C)n1C1CC1	Nrf2 inh inconclusive
Cc1cccc(-c2nc(CSCC(=O)NCCc3ccc(Cl)cc3)c(C)o2)c1	Nrf2 inh inconclusive, TGFb inhibitor 12.6µM (no result: ATXN2 expr inh, S2 tox)
CCCCCc1cc(=O)oc2c(C(CCN3CCCC(C)C3)c3cc(OC)c(OC)c(OC)c3)c(OC)cc(OC)c12 (stereo unspecified)	A549 viability inconclusive, TGFb inhibitor inconclusive, ATXN2 expr inh inconclusive, S2 tox 31.6µM, HepG2 viability 15.8µM
Cc1ccc(NC(=O)CN(C)C(=O)COC(=O)c2ccc(NC(=O)CC#N)cc2)cc1	none
CN(C(=O)C(C)(C)C)c1ccc(OCC(=O)N2CCc3ccccc3C2)cc1	Nrf2 inh 10.3µM
Cc1ccc(OCc2ccc(C(=O)NCc3cccnc3)cc2)cc1C	Nrf2 inh 23µM, TGFb inhibitor inconclusive (no result: ATXN2 expr inh)
COc1cccc(N2CCN(c3nc(-c4ccccc4C)cc(=O)[nH]3)CC2)c1	Nrf2 inh inconclusive, TGFb inhibitor inconclusive, ATXN2 expr inh 0.71µM
Cc1cc(NC(=O)CSc2nc(C(C)C)nc3c2c(=O)n(C)c(=O)n3C)no1	none
CCc1ccc(NC(=O)C(=O)NCC2CCCN2S(=O)(=O)c2cccs2)cc1 (stereo unspecified)	Nrf2 inh inconclusive, TGFb inhibitor inconclusive
CCc1cccc(NC(=O)CN(c2ccc(C)cc2)S(=O)(=O)c2c(C)noc2C)c1	TGFb inhibitor inconclusive (no result: ATXN2 expr inh)
C(=N\c1ncnc2sccc12)/NOCc1ccccc1	none (no result: Nrf2 inh)
COc1cc(NC(=O)c2cc3c(=O)n(Cc4ccco4)ccc3nc2C)cc(OC)c1OC	none (no result: ATXN2 expr inh, S2 tox)
CC1(Cc2ccccc2OC(F)(F)F)C(=O)Nc2ccc(S(=O)(=O)NC3CCCCC3)cc21 (stereo unspecified)	TGFb inhibitor 12.6µM, ATXN2 expr inh inconclusive, S2 tox inconclusive (no result: A549 viability, Nrf2 inh)
COCCNc1nc(NCCOc2ccccc2Cl)c2sc(-c3ccccc3)cc2n1	TGFb inhibitor inconclusive, S2 tox inconclusive, HepG2 viability 14.1µM (no result: A549 viability, Nrf2 inh)
O=S1(=O)CC(N2CC=CC2)CN1Cc1ccc(F)cc1 (stereo unspecified)	none (no result: A549 viability, Nrf2 inh)
O=C(NC(=S)Nc1nc2ccc(F)cc2s1)c1ccco1	Nrf2 inh inconclusive
Cc1cc(C)c2c(=O)[nH]c(SCC(=O)c3ccc(F)c(C)c3)nc2n1	S2 tox inconclusive
Cc1nn(C)c(C)c1CN(C)C(=O)c1cc2n(n1)C(C(F)(F)F)CC(c1cccs1)N2 (stereo unspecified)	Nrf2 inh 13µM
COc1ccc(NS(=O)(=O)c2ccc(Oc3ncccn3)cc2)cc1	Nrf2 inh 21µM
CCOc1ccc(NC(=O)Cn2c(=O)cc(C)c3c(C)nn(C)c32)cc1	Nrf2 inh 13µM
O=C(N/N=C/c1cc(Br)ccc1O)C(=O)Nc1ccccc1OC(F)(F)C(F)F	TGFb inhibitor inconclusive, ATXN2 expr inh 3.16µM (no result: Nrf2 inh)
CC(=O)N1N=C(c2ccc(Br)cc2)OC1(C)CC(=O)Nc1ccccc1 (stereo unspecified)	A549 viability inconclusive, Nrf2 inh 23µM
O=S(=O)(c1ccc(F)cc1)N1CCC(n2c(C(F)(F)F)nc3cccnc32)CC1	Nrf2 inh 21µM
Cc1nn(C)c(C)c1CNC(=O)c1cnn2c1NC(c1ccccc1)CC2C(F)(F)F (stereo unspecified)	none

Screening results (PubChem BioAssay)
